# From PubChem BioAssay AID709 (SRMLSC, 2007)
# About 3,600 (5.5%) of roughly 65,000 compounds were called active.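 The calls were made as follows: active = at 10 µM, mean starting fluorescence two-fold or more over control wells; inactive = the rest.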 Many of the other results were omitted from the sample, so actives are more common in it than they were.
# Experiment: intrinsic fluorescence of library compounds, ex339/em460 – biochemical, MLSMR library, data from DPM-DC assay, artefact control, profiling panel (AID 709);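 also: signal is the first read of a kinetic run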
# Details: compound autofluorescence, ex339/em460 nm, NADH buffer; at 10 µM; stronger effect = higher value; 1 = no-compound wells, NADH background
row,Compound,fluorescence fold increase
1,COc1ccc(CSc2nc(N3CCOCC3)c3c(c2C#N)CC(C)(C)OC3)cc1,1.08 (inactive)
2,CCOC(=O)CSc1nnc(-c2ccco2)n1C,1.04 (inactive)
3,COc1ccc(N2CCN(C(=O)CSc3ncnc4c3cnn4-c3ccc(OC)cc3)CC2)cc1,1.23 (inactive)
4,COc1ccc(-c2ccc(-c3noc(-c4ccncc4)n3)c(OC)n2)cc1,3 (active)
5,COc1ccc(/C(O)=C2/C(=O)C(=O)N(c3nc(C)c(C)s3)C2c2ccco2)cc1 (stereo not given),1.08 (inactive)
6,CCOC(=O)c1ccc(NC(=O)CS(=O)(=O)c2cn(CC)c3ccccc23)cc1,1.08 (inactive)
7,Cc1ccc2[nH]c(=O)c(COC(=O)c3ccccn3)cc2c1,1.42 (inactive)
8,CCc1c(O)nc(SCC(=O)N2CCCCC2)n(-c2ccccc2C)c1=O,1.04 (inactive)
9,CN(C)Cc1c(O)ccc2occ(C(O)c3ccccc3)c12 (stereo not given),1.03 (inactive)
10,Cc1ccsc1-c1nc(CSCC(=O)NCCN2CCCC2)c(C)o1,2.22 (active)
11,CCc1c(C)nc2cc(-c3cccs3)[nH]n2c1=O,2.07 (active)
12,COc1ccccc1NC(=O)CN1CCN(S(=O)(=O)c2ccc(Br)cc2)CC1,1 (inactive)
13,COCCn1c(=O)[nH]c2cc(C(=O)NCc3cccnc3)ccc2c1=O,1.48 (inactive)
14,CC(Sc1nc2ccccc2c(=O)n1Cc1ccco1)C(=O)c1ccccc1 (stereo not given),1.1 (inactive)
15,Cc1nc(NC(=O)C23CCC(C)(C(=O)O2)C3(C)C)sc1C (stereo not given),1.02 (inactive)
16,CCC(CC)c1nnc(NS(=O)(=O)Cc2ccccc2)s1,1.09 (inactive)
17,COc1cccc(C(=O)c2cc3ccc(O)cc3oc2=O)c1,1.05 (inactive)
18,CCc1c(C)sc(NC(=O)c2ccc(Br)o2)c1C(=O)OC,2.8 (active)
19,COc1ccc2oc(=O)c(C(=O)O)cc2c1,3.98 (active)
20,O=C(O)C1CCN1C1CCCCC1 (stereo not given),0.88 (inactive)
21,CCCS(=O)(=O)N1CCCC(C(=O)N2CCN(c3ccccc3)CC2)C1 (stereo not given),1.11 (inactive)
22,CNC(=O)Nc1cc(C(C)(C)C)no1,1.07 (inactive)
23,COCCCNC(=O)c1ccc2c(c1)ncn2-c1ccccc1OC,1.07 (inactive)
24,CN1CCc2c(sc3c2c(NCc2ccco2)nc2nnnn23)C1,2.08 (active)
25,CCC(=O)N(Cc1cc2cc(OC)ccc2[nH]c1=O)c1ccccc1C,3.71 (active)

row,Compound,fluorescence fold increase
1,CSc1nnc(-c2ccncc2)n1CCCN1CCCC1=O,0.81 (inactive)
2,CC(C)Oc1ccc(C(=O)Nc2cc(=O)n(C)c(=O)n2C)cc1,1.01 (inactive)
3,Cc1ccc(NC(=O)c2nc[nH]c2C(=O)N2CCCCC2)c(C(=O)c2ccccc2)c1,1.13 (inactive)
4,O=C(CSc1nc2c(cnn2-c2ccc(F)cc2)c(=O)[nH]1)N1CCCCCC1,1.11 (inactive)
5,c1coc(-c2nc3nc4ccccc4n3nc2-c2ccco2)c1,0.92 (inactive)
6,CC12CN3CC(C)(CN(C1)C3c1ccc(Cl)cc1Cl)C2=O (stereo not given),1.04 (inactive)
7,Cc1ccc(C(C(=O)NCc2ccco2)N(CC2CCCO2)C(=O)Cn2nnc3ccccc32)cc1 (stereo not given),0.88 (inactive)
8,CCc1ccc2oc(-c3ccc(N)cc3)nc2c1,2.12 (active)
9,Cn1c(=O)c2cn(-c3cccc4ccccc34)cc2n(C)c1=O,1.28 (inactive)
10,c1ccc(-n2ncc(-c3nn[nH]n3)n2)cc1,1.08 (inactive)
11,Cc1ccc(C(c2nnnn2CS(=O)(=O)c2ccc(C)cc2)N2CCC(C(N)=O)CC2)cc1 (stereo not given),1.03 (inactive)
12,CCOC(=O)N1CCN(Cc2oc(CO)cc(=O)c2O)CC1,1.04 (inactive)
13,Cc1nc2nc(COc3ccccc3)[nH]n2c(=O)c1Cc1ccccc1,1.09 (inactive)
14,O=C(NC1CCCCC1)c1ccc2c(=O)n(CC3CCCO3)c(=O)[nH]c2c1 (stereo not given),2.11 (active)
15,CCOC(=O)c1cc2ccccc2nc1C,1.08 (inactive)
16,Fc1ccc2[nH]c3c(N4CCSCC4)ncnc3c2c1,1.68 (inactive)
17,Cc1cccn2c(=O)c3cc(C(=O)N4COCC4(C)C)n(C)c3nc12,4.96 (active)
18,Cc1cc2cc(CNC(=O)c3ccc(S(=O)(=O)N4CCOCC4)cc3)ccc2[nH]1,1.07 (inactive)
19,Cc1ccc2c(c1)c1ncn(CCC3=CCCCC3)c(=O)c1n2C,2.08 (active)
20,COCCCn1c(CCC(=O)O)ccc1-c1ccc(F)cc1,3.84 (active)
21,O=S(=O)(Nc1ccc2nc(-c3ccco3)[nH]c2c1)c1ccccc1,2.12 (active)
22,CCOC(=O)N1CCN(C(=O)CSc2ccc(Cl)cc2)CC1,1.07 (inactive)
23,N#Cc1nc(Cc2ccccc2)oc1NCCc1ccccc1,1.1 (inactive)
24,FC(F)(F)c1cc(-c2ccco2)nc(N2CCOCC2)n1,1.11 (inactive)
25,O=C(Cn1nnc(-c2ccc3c(c2)OCO3)n1)NCc1ccco1,1.15 (inactive)

row,Compound,fluorescence fold increase
1,O=C(NCc1ccco1)c1cnn2c(C(F)(F)F)cc(-c3ccco3)nc12,1.6 (inactive)
2,CC(C)Cc1nc(N2CCOCC2)c(C#N)c2c1CCC2,1.97 (inactive)
3,COc1ccccc1Oc1ccc(S(=O)(=O)Nc2cccnc2)cc1,1.1 (inactive)
4,O=S(=O)(O)CCN1CCOCC1,1.15 (inactive)
5,CCCCc1nccn1CCn1ccnc1CCCC,1.03 (inactive)
6,COc1cc(OC)c(C(=O)NC2CC(C)(C)NC(C)(C)C2)cc1OC,1.16 (inactive)
7,CCC1CCCCN1C(=O)Nc1cccc(NC(=O)N2CCCCC2CC)c1 (stereo not given),1.13 (inactive)
8,COCCn1nnnc1CN1CCC(NC(=O)Nc2cccc(OC)c2)CC1,1.05 (inactive)
9,Cc1noc(C)c1CSc1nnc2ccc3ccccc3n12,1.17 (inactive)
10,CC(=O)O[C@]1(C(C)=O)CC[C@H]2[C@@H]3C=C(C)C4=CC(=O)CC[C@]4(C)[C@H]3CC[C@@]21C,1 (inactive)
11,Cn1c(Cc2csc(N)n2)nnc1SC/C=C/c1ccccc1,1.1 (inactive)
12,NC(=O)COc1ccc2c3c(c(=O)oc2c1)CCCCC3,3.71 (active)
13,Cc1cc(O)ccc1-c1cnc2ccccc2n1,1.05 (inactive)
14,c1ccc2[nH]c(-c3nc4ccccc4[nH]3)nc2c1,2.21 (active)
15,COC(=O)c1[nH]c2ccccc2c1NC(=O)CN1CCCc2ccccc21,1.14 (inactive)
16,CCN(Cc1cc2cc(C)ccc2[nH]c1=O)S(=O)(=O)c1ccccc1,1.54 (inactive)
17,Cc1nc(SCC(=O)Nc2cc(C)on2)c2c(C)c(C)sc2n1,1.11 (inactive)
18,CCCNc1ncnc2sc(C)c(C)c12,1.15 (inactive)
19,CC(C)(C)n1nnc(CCc2nnn(C(C)(C)C)n2)n1,1.09 (inactive)
20,CCNC(=O)CN(c1ccc(C)cc1)S(=O)(=O)c1ccc(SC)cc1,1.06 (inactive)
21,COC(=O)c1ccc2c(=O)n(CC3CCCO3)c(=S)[nH]c2c1 (stereo not given),1.06 (inactive)
22,Cc1cc(C)c2c(c1)cc(C)c1nnc(SCC(=O)Nc3cc(C)on3)n12,1.09 (inactive)
23,O=C(c1cccs1)N1CCC(c2nc3ccccc3s2)CC1,1.04 (inactive)
24,CCOC(=O)CN1C(=O)C(O)(CC(=O)c2ccccn2)c2ccccc21 (stereo not given),1.04 (inactive)
25,CC1(C)C(=O)Nc2ccccc2N1C(=O)COC(=O)Cn1cnc2ccccc2c1=O,1.03 (inactive)

row,Compound,fluorescence fold increase
1,O=C1c2ccccc2-c2ncnc3c(N4CCOCC4)cc(N4CCOCC4)c1c23,1.04 (inactive)
2,Nc1ncc(-c2cc3ccccc3oc2=O)s1,1.43 (inactive)
3,CC(C)NC(=O)CCCn1c(=S)[nH]c2cc3c(cc2c1=O)OCO3,1.07 (inactive)
4,CC(=O)OCc1cc2cc(C)ccc2[nH]c1=O,1.43 (inactive)
5,Nc1ccc(-c2nnc(-c3ccc(-c4ccccc4)cc3)o2)cc1,3.89 (active)
6,COC(=O)c1c(NC(=O)c2cccs2)sc2c1CCCC2,2.23 (active)
7,COc1ccc(-c2cc(C(=O)NC(C(=O)O)C(C)C)c(C)o2)cc1OC (stereo not given),1.05 (inactive)
8,O=C(NCCN1CCOCC1)[C@H](Cc1ccccc1)N1C(=O)c2ccccc2C1=O,2.12 (active)
9,Cc1ccc(C(=O)Nc2ccc3c(c2)OCO3)cc1S(=O)(=O)N1CCCCC1,1.08 (inactive)
10,O=C(Cc1ccccc1)n1nc(-c2ccccc2)nc1NCc1ccco1,1.13 (inactive)
11,COc1ccc(NC(=O)c2ccc(OC)cc2)cc1,1.13 (inactive)
12,C=CCn1c(N)c(S(=O)(=O)c2cccs2)c2nc3ccccc3nc21,3.9 (active)
13,CCOC(=O)N1CCN(C(=O)CN(C2CCCCC2)S(C)(=O)=O)CC1,1.07 (inactive)
14,CCOC(=O)CSc1nnc(NC(=O)c2cccc(S(=O)(=O)N3CCCC3)c2)s1,1.07 (inactive)
15,CCCCOCCCNC(=O)c1ccccc1OCC,1 (inactive)
16,CCOC(=O)c1c(C(C#N)C#N)cc(C)nc1C,0.98 (inactive)
17,CCOC(=O)N1CCN(C(=O)CNC(=O)Cc2ccc(Cl)cc2)CC1,1.08 (inactive)
18,CCCCc1nc2ccccc2c(NC(=O)CN2CCN(C)CC2)c1CCC,1.08 (inactive)
19,c1ccc(-n2ncc3c2ncn2c(CSc4nc5ccccc5s4)nnc32)cc1,1.81 (inactive)
20,COc1ccc(-c2nnc(SC(C)C#N)o2)cc1 (stereo not given),1.08 (inactive)
21,Cc1ccc2cc3cc(C(=O)N4CCCCCC4)oc3nc2c1,3.22 (active)
22,COc1ccc2[nH]c(=O)c(CN(Cc3nnnn3CCc3ccccc3)CC3CCCO3)cc2c1 (stereo not given),2.03 (active)
23,CCOC(=O)C1CCCCN1Cc1ccc(OC)c(OC)c1OC (stereo not given),1.06 (inactive)
24,COc1ccc(NS(=O)(=O)c2ccc(NC(=O)C(C)(C(F)(F)F)C(F)(F)F)cc2)nn1,1.11 (inactive)
25,CC1=C(C(=O)Nc2ccc(Cl)cc2)C(c2ccco2)NC(=O)N1 (stereo not given),1.1 (inactive)
